Compound activity (PubChem)
IkB signaling = IkB pathway inhibition in ABC-DLBCL cells; actives 0.04% (n = 110,000); ABC-DLBCL IkBa-CBG/CBR dual luciferase ratio, 4 h; response scale: scaled: untreated 0%, proteasome inhibitor 100%; Potency, µM (doses to about 57.1 µM), for the others: at the top dose IkBa stabilization activation; active means well fitted curve in the direction sought with a large enough effect in the signal ratio, not every such curve was filed as active; inconclusive means small, poorly fitted or top-dose-only effect, or a change in a side signal; the % refers to the signal ratio;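 further: the direction sought is a rising ratio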
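In this assay, an IκBα–CBG68 fusion accumulates when IKK-driven degradation is blocked; native CBR normalizes for cell number. OCI-Ly3 cells were treated 4 h with compound and doxycycline, then green and red light read after Chroma-Glo addition.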
HEK293 cAMP cs = parental HEK293 cAMP activation (counter-screen); actives 2.5% (n = 73,000); Potency, µM (titrated, usually from 57.1 µM), for inactives: at the top dose activation, hits mostly activators; parental HEK293 CNG cAMP sensor, membrane potential fluorescence; AID 938; active means well fitted activation curve with a large enough effect; inconclusive means small, poorly fitted or top-dose-only effect; inactive means no such curve, though single readings can be large or run the other way; further: % of control where 0% means no effect; nearly all actives have a fitted effect of over 55% in size
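Counterscreen for endogenous-receptor signalling: CNG-channel HEK 293 cells report cAMP rise by membrane depolarization. After 60 min dye equilibration with 100 uM RO 20-1724, compounds incubated 30 min before bottom-read fluorescence at 590 nm.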
CRE Fsk mod = alters forskolin-stimulated CRE reporter signaling in CHO cells; CHO CRE-bla reporter (cAMP response element driving beta-lactamase), forskolin EC10, beta-lactamase ratio; Potency, µM (doses to about 38.2 µM), for inactives: top-dose activity change, negative = inhibition, usual class: activators; actives 2.5% (n = 71,000); active means well fitted activation curve with a large enough effect in the signal ratio, with a control signal flat, not every such curve was filed as active; inconclusive means small, poorly fitted or top-dose-only effect, or effect the other way, or a change in a side signal; the % refers to the signal ratio; further: % of control where 0% means no effect
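Reporter-gene assay: CHO cells with beta-lactamase behind cAMP responsive elements, co-treated with compound and EC10 NKH 477 for 3 hours at 37 degrees Celsius. Activity came from the 460/530 nm CCF4 emission ratio.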
TSHR ag = activates the human thyroid stimulating hormone receptor; P16473; HEK293-CNG-TSHR cells (CNG channel as cAMP sensor), membrane potential dye, cAMP; Potency, µM (titrated, usually from 57.1 µM), for the others: at the top dose activation, hits mostly activators; actives 0.48% (n = 73,000); AID 926; active means well fitted activation curve with a large enough effect in the main read-out, with a control signal flat, not every such curve was filed as active; inconclusive means small, poorly fitted or top-dose-only effect, or a change in a side signal; inactive means no such curve, though single readings can be large or run the other way; % of control where 0% means no effect;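 further: the control signal comes from parental cells without the receptor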
Target sequence (P16473 whole entry, looked up): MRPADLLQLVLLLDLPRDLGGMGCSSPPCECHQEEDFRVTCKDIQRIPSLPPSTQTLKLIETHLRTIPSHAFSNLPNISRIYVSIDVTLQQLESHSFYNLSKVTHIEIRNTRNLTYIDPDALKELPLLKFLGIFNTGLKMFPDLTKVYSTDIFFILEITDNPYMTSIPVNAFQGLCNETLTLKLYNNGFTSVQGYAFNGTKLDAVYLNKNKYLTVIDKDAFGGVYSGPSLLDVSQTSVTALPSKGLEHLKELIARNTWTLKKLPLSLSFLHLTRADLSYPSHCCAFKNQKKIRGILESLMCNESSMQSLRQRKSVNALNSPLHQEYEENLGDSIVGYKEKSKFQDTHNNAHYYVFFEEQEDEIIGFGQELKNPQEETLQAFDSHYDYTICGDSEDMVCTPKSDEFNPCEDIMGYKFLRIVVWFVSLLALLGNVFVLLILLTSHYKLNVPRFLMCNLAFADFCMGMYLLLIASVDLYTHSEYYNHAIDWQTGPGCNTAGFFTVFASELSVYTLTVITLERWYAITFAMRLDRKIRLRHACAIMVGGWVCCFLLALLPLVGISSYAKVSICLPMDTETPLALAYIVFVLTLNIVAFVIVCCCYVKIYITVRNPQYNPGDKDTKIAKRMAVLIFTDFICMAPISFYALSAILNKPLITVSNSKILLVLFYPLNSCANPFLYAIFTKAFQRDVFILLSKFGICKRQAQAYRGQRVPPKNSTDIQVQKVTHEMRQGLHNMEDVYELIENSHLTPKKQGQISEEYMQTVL
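HEK 293 cells stably expressing TSHR and a cAMP-gated CNG channel; parental CNG-only cells as counterscreen. Cells preloaded 60 min with membrane potential dye plus 100 uM RO 20-1724, then compound 30 min; fluorescence read at 590 nm.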
Hsp90 Hop PPI = changes Hsp90-Hop TPR2A binding signal, up or down; AlphaScreen TPR2A-His6 binding biotin-Hsp90 C-terminal peptide; Potency, µM (series often up to 57 µM), for the others: at the top dose activity change, negative = inhibition; actives 0.44% (n = 71,000); active means well fitted curve in either direction with a large enough effect; inconclusive means small, poorly fitted or top-dose-only effect, or another doubt; further: on the % scale 0 is the no-effect control and ±100 the full control effect
* = called active by the depositor; [ ] = remark or other dose. This is a sample that favours compounds with a hit; in the whole collection about 3.5% have one here. Potency means the concentration at half of the fitted maximal effect.

For CC(C)N(Cc1nc(-c2ccc(Cl)cc2)no1)C(=O)c1ccco1 the results were IkB signaling -0.1%.
For CC1=C(C(=O)Nc2cccc(C(F)(F)F)c2)C(c2ccccn2)n2ncnc2N1 (stereo not drawn) the results were IkB signaling 2.7%.
For CC(C)c1cccc2c([Si](C)(C)C)c3c(nc12)-c1cccc(=O)n1C3 the results were HEK293 cAMP cs 25.1µM*, CRE Fsk mod inconclusive, TSHR ag inconclusive and Hsp90 Hop PPI inconclusive.
`CCc1cc(C(=O)OC)c(N2C(=O)C3C4C=CC(C4)C3C2=O)s1` (stereo not drawn) gave IkB signaling 1.9%, HEK293 cAMP cs 4.1%, CRE Fsk mod 0.7%, TSHR ag 7.94µM* and Hsp90 Hop PPI 0.1%.
For CCC(=O)OCN1C(=O)C=CC1=O the results were IkB signaling 8.3%[11.4 µM], HEK293 cAMP cs 5.2%[11.4 µM], CRE Fsk mod -0.1%[7.6 µM], TSHR ag 2.8%[11.4 µM] and Hsp90 Hop PPI 3.1%[11 µM].
For C/C=C/CSc1nc2c(c(=O)[nH]c(=O)n2C)n1Cc1ccc(C)cc1 the results were IkB signaling -0.5%, HEK293 cAMP cs 0.0%, CRE Fsk mod 7.94µM*, TSHR ag 17.5% and Hsp90 Hop PPI -6.7%.
For COc1cccc(Cn2c(=O)c(C)nc3cnc(OCc4ccccc4)nc32)c1 the results were IkB signaling 1.5%[11.4 µM], HEK293 cAMP cs 15.8µM*, CRE Fsk mod 12.6µM*, TSHR ag inconclusive and Hsp90 Hop PPI 3.7%.
`COc1cccc(Cn2c(-c3nonc3N)nc3ccccc32)c1` gave IkB signaling 3.2%, HEK293 cAMP cs 25.1µM*, CRE Fsk mod inconclusive, TSHR ag inconclusive and Hsp90 Hop PPI -2.3%.
c1ccc(-c2cnnc(SCc3cn4cccnc4n3)n2)cc1 was read as IkB signaling -0.5%, HEK293 cAMP cs -3.6%, CRE Fsk mod 10µM*, TSHR ag 0.6% and Hsp90 Hop PPI -1.1%.
For O=C(c1cc(C(F)(F)F)cc(C(F)(F)F)c1)N1CCC2(CC1)CCN(c1ccncc1)CC2 the results were IkB signaling -1.0%[11.4 µM], HEK293 cAMP cs 3.16µM*, CRE Fsk mod inconclusive, TSHR ag inconclusive and Hsp90 Hop PPI -0.4%.
For CNC(=O)c1cc2c(=O)n3cc(C)ccc3nc2n(C(C)C)c1=N the results were IkB signaling 0.1%, HEK293 cAMP cs -9.5%, CRE Fsk mod 12.6µM*, TSHR ag -12.9% and Hsp90 Hop PPI -3.8%.
Screening O=c1cnc2cnc(Oc3cccc(Cl)c3)nc2n1CCc1ccccc1 returned IkB signaling -3.0%[11.4 µM], HEK293 cAMP cs inconclusive, CRE Fsk mod 15.8µM*, TSHR ag inconclusive and Hsp90 Hop PPI -10.9%.
Screening c1cncc(-c2nc(-n3ccnc3)c3ccccc3n2)c1 returned IkB signaling -1.5%[11.4 µM], HEK293 cAMP cs 6.0%, CRE Fsk mod inconclusive, TSHR ag 12.1% and Hsp90 Hop PPI -4.9%.
Screening CCc1cc(C(=O)OC)c(NC(=O)CC2NCCNC2=O)s1 (stereo not drawn) returned IkB signaling 1.5%, HEK293 cAMP cs -1.5%, CRE Fsk mod 2.6%, TSHR ag 5.4% and Hsp90 Hop PPI -2.9%.
`CN(C)S(=O)(=O)c1cc(C(=O)NCCCn2ccc3ccccc32)ccc1Cl` gave IkB signaling 1.4%, HEK293 cAMP cs 25.1µM*, CRE Fsk mod -6.3%, TSHR ag inconclusive and Hsp90 Hop PPI -6.7%.
`Cc1c(C(=O)NCc2cccnc2)sc2nc(-c3ccc(F)cc3)cn12` gave IkB signaling inconclusive, HEK293 cAMP cs 6.3%, CRE Fsk mod 3.16µM*, TSHR ag 8.1% and Hsp90 Hop PPI -1.5%.
COc1ccc(/C=N/NC(=O)c2cc(-c3ccc(Cl)cc3)n[nH]2)cc1OC was read as HEK293 cAMP cs 24.7% and TSHR ag 15.1%.
Screening c1ccc2sc(N3CCN(Cc4nnnn4CC4CCCO4)CC3)nc2c1 (stereo not drawn) returned IkB signaling 1.6%, HEK293 cAMP cs 25.1µM*, CRE Fsk mod -7.7%, TSHR ag inconclusive and Hsp90 Hop PPI -0.8%.
For O=C(c1cccc(F)c1)N1CCC2(CC1)CCN(c1ccccn1)CC2 the results were IkB signaling 0.8%[11.4 µM], HEK293 cAMP cs inconclusive, CRE Fsk mod 0.1%, TSHR ag inconclusive and Hsp90 Hop PPI 1.4%.
For CCOc1ccc(NC(=O)CSc2ncc3c(n2)-c2ccc(Cl)cc2N(Cc2ccccc2)S3(=O)=O)cc1 the results were IkB signaling -0.5%.
For CCc1c(O)nc(SCc2ccccc2)n(C(C)CC)c1=O (stereo not drawn) the results were IkB signaling -0.2%, HEK293 cAMP cs 25.1µM*, CRE Fsk mod 4.1%, TSHR ag inconclusive and Hsp90 Hop PPI -3.9%.
`Cc1ccc(Cn2c(Sc3ncccn3)nc3c2c(=O)[nH]c(=O)n3C)cc1` gave IkB signaling -2.3%, HEK293 cAMP cs -7.6%, CRE Fsk mod 0.4%, TSHR ag 0.6% and Hsp90 Hop PPI -2.4%.
`CCC(C)Sc1nc2c(cnn2-c2ccc(C)c(C)c2)c(=O)[nH]1` (stereo not drawn) gave IkB signaling -3.3%, HEK293 cAMP cs -6.1%, CRE Fsk mod 2.51µM*, TSHR ag -0.5% and Hsp90 Hop PPI 1.2%.
`COC(=O)C1(Cc2ccccc2)C2c3cc(C(=O)N4CCCC4)n(Cc4ccc(OC(F)(F)F)cc4)c3CC2CN1C(=O)c1ccccc1` (stereo not drawn) gave HEK293 cAMP cs 1.26µM*, CRE Fsk mod -1.4%, TSHR ag inconclusive and Hsp90 Hop PPI -11.2%.
CCC(C)(C)n1nnnc1CN(Cc1ccc(Cl)cc1)Cc1ccco1 was read as IkB signaling inconclusive, HEK293 cAMP cs 10µM*, CRE Fsk mod 2.4%, TSHR ag inconclusive and Hsp90 Hop PPI inconclusive.
`O=C(COC(=O)c1ccccc1NC(=O)c1ccco1)Nc1ccc2c(c1)OCO2` gave IkB signaling inconclusive, HEK293 cAMP cs inconclusive, CRE Fsk mod -7.0%, TSHR ag inconclusive and Hsp90 Hop PPI -2.9%.
CC(=O)c1sc(Nc2nc3ccc(F)cc3s2)nc1C was read as IkB signaling inconclusive, HEK293 cAMP cs -15.5%, CRE Fsk mod 12.6µM*, TSHR ag -6.7%[11.4 µM] and Hsp90 Hop PPI 19.0%.
CC1(C)CC(=O)c2cc(C(=O)NCc3ccco3)c(=O)n(-c3ccc(Cl)cc3)c2C1 was read as IkB signaling 2.3%, HEK293 cAMP cs inconclusive, CRE Fsk mod 0.6%, TSHR ag inconclusive and Hsp90 Hop PPI -2.0%.
CN1CCN(c2ncnc3ccc(-c4ccccc4Cl)cc23)CC1 was read as IkB signaling 0.7%[11.4 µM], HEK293 cAMP cs inconclusive, CRE Fsk mod inconclusive, TSHR ag inconclusive and Hsp90 Hop PPI 5.0%.
For CN(C)c1ccc(C(c2nnnn2C(C)(C)C)N2CCc3ccccc3C2)cc1 (stereo not drawn) the results were IkB signaling 1.4%, HEK293 cAMP cs 15.8µM*, CRE Fsk mod 0.2%, TSHR ag inconclusive and Hsp90 Hop PPI -2.4%.
`Cc1cccc(OCC(=O)N(Cc2ccc(N(C)C)cc2)Cc2ccco2)c1C` gave IkB signaling -0.6%.
